CYP2C9 act: activators of human CYP2C9 | activation factor at 5 µM | recombinant CYP2C9, luciferin-H conversion, luminescence; active compounds read high; factor 1 = untreated enzyme, 0 = blocked | hit rate 1.4% among 96,000 | P11712;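 active = activation factor of 2 or more for CYP2C9 at a 5 µM dose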;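 note: 0 = sulfaphenazole-blocked wells and 1 = vehicle-only wells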
CYP2C19 inh: blocks human cytochrome P450 2C19; P33261; CYP2C19 Supersomes, luciferin-H EGE luminescence, 30 min; inhibition, % at 5 µM; hit rate 21% among 96,000; AID 778;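 active = CYP2C19 inhibition above a set limit at 5 µM in the primary screen, cut at about 50% in these data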;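 note: plate controls were negative control wells for no effect and 2.5 mM tranylcypromine positive control for full effect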
Target sequence (P33261 whole entry, looked up): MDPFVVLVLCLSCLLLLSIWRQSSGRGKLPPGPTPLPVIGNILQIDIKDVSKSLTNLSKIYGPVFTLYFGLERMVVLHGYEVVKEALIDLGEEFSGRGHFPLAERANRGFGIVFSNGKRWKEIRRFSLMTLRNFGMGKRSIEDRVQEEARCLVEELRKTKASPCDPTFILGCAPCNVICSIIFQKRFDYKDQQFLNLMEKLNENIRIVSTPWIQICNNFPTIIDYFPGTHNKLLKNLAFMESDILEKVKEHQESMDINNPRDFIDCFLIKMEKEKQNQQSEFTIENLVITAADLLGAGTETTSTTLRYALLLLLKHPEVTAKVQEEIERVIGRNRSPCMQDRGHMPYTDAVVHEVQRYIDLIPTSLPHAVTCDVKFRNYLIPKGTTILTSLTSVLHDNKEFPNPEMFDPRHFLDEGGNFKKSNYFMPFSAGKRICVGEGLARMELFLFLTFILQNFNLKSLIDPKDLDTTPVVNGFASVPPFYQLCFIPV
PostGolgi yeast: growth inhibition of a yeast mutant, post-Golgi transport screen. post-Golgi transport phenotypic cell assay. inhibition, % at 10 µM. hit rate 0.9% among 98,000. AID 739;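 note: yeast cells grown in 1536-well plates; yeast grown about 18 h at 30C before absorbance read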
CYP2C19 activ: activators of human cytochrome P450 2C19. P33261. recombinant CYP2C19, luciferin-H EGE luminescence; active compounds read high; 0 = fully inhibited enzyme, 1 = untreated enzyme. activation factor at 5 µM. 96,000 tested, under 10 active. AID 1025;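 active = activation factor of at least 2 at 5 µM in the primary screen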;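 note: 0 = wells with 2.5 mM tranylcypromine and 1 = vehicle-only wells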
PostGolgi ctrl: inhibits growth of the yeast control strain; efflux-deficient yeast background strain, growth absorbance A615, 16 h; inhibition, % at 10 µM; hit rate 5% among 98,000; AID 738
CYP2C9 inh: human CYP2C9 inhibition. CYP2C9 Supersomes, luciferin-H conversion, luminescence. inhibition, % at 5 µM. P11712. hit rate 20% among 96,000;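 active = blocking of liver enzyme CYP2C9 beyond about 50% at 5 µM, limit read from the data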
* hit, by the source's call; / = not tested or not shown. The list is not random: actives were taken first. Their share in the collection is about 32%. Cut-off read from the data, not from the text of the source, unless noted: active = inhibition above about 30%; inactive = the rest.

SMILES	CYP2C9 act	CYP2C19 inh	PostGolgi yeast	CYP2C19 activ	PostGolgi ctrl	CYP2C9 inh
Cc1[nH]c2ccccc2c1CN1CCc2ccccc2C1	1	38	6	0.6	18	0
COc1ccc(-n2cnnc2SCc2ncc(-c3ccccc3)o2)cc1	0.8	66*	-3	0.3	13	20
COc1cc2c(cc1OC)CN(Cc1ccc(OC)c(C)c1OC)CC2	1.1	64*	-8	0.4	5	-10
Cc1nnc(NC(=O)C2C3C=CC(O3)C2C(=O)O)s1 (stereo not given)	0.9	11	-4	0.9	11	6
CCCCCNC(=O)CCn1c(=O)oc2ccccc21	/	/	9	/	26	/
COc1cc(NC(=O)CN2c3ccccc3CC2C)cc(OC)c1OC (stereo not given)	0.2	69*	11	0.3	-2	81*
CCC1(c2ccccc2)NC(=O)N(CC(=O)Nc2ccc3c(c2)OCO3)C1=O (stereo not given)	0.8	-3	3	1	2	20
Cc1cc(Cl)cc2c1NC(=O)[C@]21[C@@H]2C(=O)N(Cc3ccccc3)C(=O)[C@@H]2[C@@H]2CCCN21	0.7	18	-5	0.8	8	32
Cc1c(NC(=O)C2CCCN2S(=O)(=O)c2ccc(Cl)cc2)c(=O)n(-c2ccccc2)n1C (stereo not given)	1.2	-15	0	1.2	10	-18
O=C(CSc1cc(Cl)ccc1Cl)NCC1CCCO1 (stereo not given)	3.2*	74*	-3	0.3	-1	-216
Cn1c(=O)c2cn(Cc3ccc(Cl)cc3)cc2n(C)c1=O	0.4	63*	1	0.4	10	58*
Cc1ccc(Oc2cc(C#N)c(C#N)cc2-n2nnc3ccccc32)cc1C	1.2	-22	-5	1.2	11	-20
O=C(CCCCCN1C(=O)c2ccccc2C1=O)Nc1ccccc1	0.4	64*	0	0.4	22	58*
O=C(COC(=O)c1cc(S(=O)(=O)N2CCOCC2)cs1)c1ccccc1	0.8	9	-5	0.9	10	21
CCOc1cccc(C(=O)Nc2ccc(N3CCN(S(C)(=O)=O)CC3)cc2)c1	0.5	34	-2	0.7	-3	53*
COC(=O)C1C(=O)OC(C)(C)C1C(C)C(=O)c1ccccc1 (stereo not given)	0.8	79*	3	0.2	-1	19
COC(=O)c1cc2c(cc1Cl)SC(=NCCCN1CCOCC1)NS2(=O)=O	1.8	29	-2	0.7	5	-80
CCCc1cc(=O)oc2c(C)c(OCC(=O)c3ccc(N4CCCC4)cc3)ccc12	0.9	-10	1	1.1	1	5
c1ccc(OCc2nc(-c3cccs3)no2)cc1	0.4	74*	-6	0.3	-3	62*
COc1cccc(NC(=S)/C(=C(\[O-])c2ccc(C)c([N+](=O)[O-])c2)[n+]2ccccc2)c1	0.5	27	11	0.7	20	45
CCOC(=O)c1ccc(NC(=O)NS(=O)(=O)c2ccc(C)cc2)cc1	0.9	12	0	0.9	11	12
COc1ccc(/C=N/NC(=O)c2nc(Cl)c(Cl)c(N)c2Cl)cc1COc1ccccc1F	0.1	62*	-8	0.4	-4	87*
COc1ccc(C(=O)CSc2nnc(C3CCCCC3)n2N)c(OC)c1	1.2	16	6	0.8	6	-20
COc1ccc2nc(NC(=O)Cn3cnc4c(=O)n(C)c(=O)n(C)c43)sc2c1	1	19	-15	0.8	4	-4
Cn1c(=O)c(NCCO)c2c3c(cccc31)C(=O)c1ccccc1-2	0.5	20	7	0.8	6	45
SMILES	CYP2C9 act	CYP2C19 inh	PostGolgi yeast	CYP2C19 activ	PostGolgi ctrl	CYP2C9 inh
COCCSc1ccccc1C(=O)N1CCOCC1	1	-13	-4	1.1	-2	5
O=C(NCc1ccc2c(c1)OCO2)C1CCN(S(=O)(=O)c2ccc(Br)s2)CC1	0.5	65*	-4	0.4	20	46
Cc1ccc(-n2nnnc2SCC(=O)Nc2nc(-c3ccc(F)cc3)cs2)cc1C	0.5	30	-9	0.7	-3	52*
CSc1nc2c(cnn2-c2ccc(C)c(C)c2)c(=O)[nH]1	1.2	-1	0	1	-1	-24
CC(C)CNC(=O)CCCc1c[nH]c2ccccc12	2.1*	63*	4	0.4	14	-114
CCCCN(CC)S(=O)(=O)N1CCC(C(=O)NCc2ccc(F)cc2)CC1	0.5	58*	-1	0.4	26	47
COc1ccc(OC)c(-n2nnnc2SCC(=O)Nc2ccc3c(c2)OCCO3)c1	0.6	33	-6	0.7	2	42
O=C1c2ccccc2S(=O)(=O)N1CC1CC(c2ccccc2)=NO1 (stereo not given)	0.2	82*	8	0.2	8	81*
O=C(Nc1cccc(C(F)(F)F)c1)c1cnc2n(c1=O)CCS2	1.5	-1	1	1	6	-53
O=C(NNC1=C(C(=O)C(F)(F)F)CCC1)c1ccccc1O	0.2	26	3	0.7	1	85*
COc1ccc(C)cc1S(=O)(=O)N(C)CC(N)=O	1.2	-12	2	1.1	1	-21
CC(c1ccco1)N(C(=O)c1ccc(Cl)s1)c1ccccn1 (stereo not given)	0.4	89*	/	0.1	/	59*
Cc1cc(Cl)ccc1OCC(=O)NCc1ccncc1	0.2	95*	-1	0	-6	82*
COc1ccc(C(c2nnnn2C2CCCCC2)N2CCN(c3ccccc3)CC2)cc1 (stereo not given)	0.3	72*	/	0.3	/	75*
O=C1CC(c2cccc(Cl)c2)c2cc3c(cc2N1)CCC3 (stereo not given)	0.6	23	1	0.8	89*	35
Cc1nn(CCc2nc(-c3ccco3)cs2)c2[nH]c(=O)cc(C(F)(F)F)c12	0.3	56*	3	0.4	26	71*
CCC(C)NC(=O)C1c2cc(OC)c(OC)cc2C(=O)N(C)C1c1cccs1 (stereo not given)	1	15	5	0.8	2	-1
O=C1CCCC2=C1C(c1ccsc1)CC(=O)N2c1nnc(SCc2ccccc2)s1 (stereo not given)	0.5	9	4	0.9	37*	46
CC(=O)N/C(=C/c1ccc2c(c1)OCO2)C(=O)NCCCO	1.2	-14	-2	1.1	3	-23
CCn1c(Cc2ccccc2)nnc1SCC(=O)Nc1nc(C)c(C)s1	1.1	24	2	0.8	1	-13
O=C(CSc1ncnc2c1oc1ccccc12)c1cccs1	0.5	27	8	0.7	9	46
CCn1c(C)nc2cc(C(=O)OC(C(F)(F)C(F)F)C(F)(F)C(F)F)ccc21	0.5	48	0	0.5	27	54*
